Several values for one entry are separate records, joined by “and”; a condition that tells them apart may be missing. Identical values can stand only once. About 79,000 compounds went through this panel and 15% of them were active in at least one assay; those are over-represented in the sample as a whole. Unmarked numbers belong to inactive results. Activity calls are given as the source filed them. Rule as the data show it: active = growth inhibition above about 70%; inactive = the rest. Where a SMILES comes first, the peptide text is derived from it. [ ]: non-standard residue; d: D form. The star is where a group is joined. NMeF = CN[C@@H](Cc1ccccc1)C(=O)O; NMeV = CN[C@H](C(=O)O)C(C)C; Boc = CC(C)(C)OC(=O)*; OBn = c1ccc(CO*)cc1
Experiments:
[1] = NCI Yeast Anticancer Drug Screen. Data for the rad50 strain (AID 155);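 also: 0% = growth of vehicle-only cultures of the same strain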; conditions: S. cerevisiae rad50 strain growth inhibition, stronger effect = higher value; at 50.0 µM unless noted
Summary of the method: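 Cells are treated with compound, grown, and their growth is then scored against vehicle-only cultures of the same repair-deficient yeast strain.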

[2] = NCI Yeast Anticancer Drug Screen. Data for the mec2-1 strain (AID 157); conditions: S. cerevisiae mec2-1 strain, stronger effect = higher value; at 50.0 µM unless noted
Summary of the method: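 Growth inhibition is read against vehicle-treated controls after compound exposure of the mec2-1 yeast strain, which is defective in DNA damage repair or cell cycle control.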

[3] = NCI Yeast Anticancer Drug Screen. Data for the sgs1 mgt1 strain (AID 161);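 also: 0% = growth of cultures given vehicle only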; conditions: S. cerevisiae sgs1 mgt1 strain, stronger effect = higher value; at 50.0 µM unless noted
Summary of the method: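 Percent growth inhibition was derived by comparing compound-exposed mutant yeast with vehicle-exposed cultures. The strain carries alterations in DNA damage repair.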

[4] = NCI Yeast Anticancer Drug Screen. Data for the cln2 rad14 strain (AID 165);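 also: 0% = growth equal to vehicle treated cultures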; conditions: S. cerevisiae cln2 rad14 strain, stronger effect = higher value; at 50.0 µM unless noted
Summary of the method: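 Growth inhibition, relative to vehicle-treated controls, is the read-out. The test organism is a yeast strain with defined genetic alterations, cln2 rad14.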

[5] = NCI Yeast Anticancer Drug Screen. Data for the bub3 strain (AID 167); conditions: S. cerevisiae bub3 mutant strain, stronger effect = higher value; at 50.0 µM unless noted
Summary of the method: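 Part of a panel of yeast mutants defective in DNA damage repair or cell cycle regulation. Each strain is grown with compound, and inhibition is calculated relative to solvent-treated cultures.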

[6] = NCI Yeast Anticancer Drug Screen. Data for the mlh1 rad18 strain (AID 175); conditions: S. cerevisiae mlh1 rad18 strain growth inhibition, stronger effect = higher value; at 50.0 µM unless noted
Summary of the method: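 Cells of a genetically altered yeast strain, deficient in DNA damage repair, were treated with compound. Their growth was then compared with that of vehicle-treated cultures to give inhibition.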

Compound | growth inhibition [1] | growth inhibition [2] | growth inhibition [3] | growth inhibition [4] | growth inhibition [5] | growth inhibition [6]
CC(=O)C(C)(CC#N)C(CC=O)CCC#N (configuration not stated) | 15.9% | 4.7% | 10.2% | -1.45% | 14% | -1%
O=c1[nH]c(-c2ccccc2)nc2nc3ccc([N+](=O)[O-])cc3[n+]([O-])c12 | 19.9% | -2% | -1.75% | -7.55% | -1% | 7%
Cc1ccnc(NC#N)n1 | 14.8% | 13.6% | 21.6% | 19.1% | 19.4% | 14.8%
Oc1ccc(Br)cc1/C=N/c1nc2ccccc2s1.Oc1ccc(Br)cc1/C=N/c1nc2ccccc2s1.[Cu] | 38% | 40.9% | 0.05% | 15.3% | -0.25% | 43.5%
CCCCC1=C(c2ccccc2)/C(=N/Nc2ccc([N+](=O)[O-])cc2[N+](=O)[O-])c2ccccc21 | 12.7% | -1.45% | 5.65% | -2.85% | 1.2% | 9%
CCCCCCCCCCCCCCCCCC(O)CCCCCCCCCCCCCCCCC | -16.9% | -8.45% | -7.75% | -47.2% | 2.4% | -8.25%
Cc1ccc(N(C)S(=O)(=O)c2ccccc2)cc1 | 11.4% | -31.3% | 15.4% | 4.25% | 22.6% | 4.55%
O=C(O)Cc1ccc(-c2cn3c(n2)sc2ccccc23)cc1 | 58.1% | 22.3% | 0.05% | 5.45% | 24.8% | 16.4%
O=C(NCCCCCSC(=O)c1ccccc1)c1ccccc1 | -0.35% | 4.6% | 7.95% | 13.8% | 15.7% | -4%
CC(=O)NNC(=O)C(N)Cc1ccc(O)cc1 (configuration not stated) | 13.5% | 23.1% | 40.5% | 12.2% | 2.95% | 14.8%
O=C(Nc1ccc(Nc2ccc3c(c2)C(=O)c2ccccc2C3=O)c2c1C(=O)c1ccccc1C2=O)c1ccccc1 | -35.7% | -15.2% | -15.3% | -36.7% | -15.2% | -25.6%
Nc1cccc(S(=O)(=O)NNc2cc(Cl)ccc2Cl)c1 | 98.7% (active) | 98.6% (active) | 98.8% (active) | 98.8% (active) | 98.3% (active) | 99% (active)
COc1ccccc1NC(=O)C(/C=N/C(=S)NNC(C)=O)=C(/C)O | 0.7% | -16.2% | -27% | -5.9% | -12.6% | 2.45%
CCc1n[nH]c(=O)n1NC(=O)c1ccccc1C(=O)O | 15.8% | 11.8% | 15.2% | 20.6% | 25.9% | 16.2%
CN(/C(=N/C(=S)NCc1ccccc1)SCc1ccccc1)c1ccccc1 | 38% | 29.6% | 35.6% | 9.45% | 38.1% | 58%
CC(=O)[CH-]C(=O)c1ccccc1.CC(=O)[CH-]C(=O)c1ccccc1.CC[C@H](/C=C/C(C)[C@H]1CCC2[C@@H]3CC=C4C[C@@H]([O-])CC[C@]4(C)C3CC[C@@]21C)C(C)C.CC[C@H](/C=C/C(C)[C@H]1CCC2[C@@H]3CC=C4C[C@@H]([O-])CC[C@]4(C)C3CC[C@@]21C)C(C)C.Cl.[Ti+4] (some centres not stated) | 8% | 2.65% | 19.3% | -12.1% | 24.6% | 9.55%
[O-][N+](=Nc1ccc2c(c1)Cc1ccccc1-2)c1ccc2c(c1)Cc1ccccc1-2 | 25.7% | -20.2% | 25.1% | -19.1% | 0.35% | -7%
CC(C)[C@@H](C(=O)N1CCC[C@H]1C(=O)OCc1ccccc1)N(C)C(=O)[C@H](C(C)C)N(C)C(=O)[C@H](Cc1ccccc1)N(C)C(=O)[C@H](NC(=O)OC(C)(C)C)C(C)C (Boc-[dV][NMeF][NMeV][NMeV]P-OBn) | -41.9% | -42.1% | -38.2% | -38.1% | -42.6% | -36.3%
NC1=CNC(=O)C1 | 1.65% | 1.45% | -3.05% | -1.65% | 14.1% | -7.4%

Compound | growth inhibition [1] | growth inhibition [2] | growth inhibition [3] | growth inhibition [4] | growth inhibition [5] | growth inhibition [6]
COC1=CC2CC(C#N)C2(OC)C=C1 (configuration not stated) | -10.8% | 5.75% | -4.7% | -18.2% | -17.4% | 1.8%
S=C(c1ccccc1)c1cccc2ccccc12 | 57% | 15.1% | 58% | 2.8% | -3.55% | 36.9%
CCCCCCCCCCCCCCCCCC(=O)N/N=C\c1c(O)ccc2ccccc12 | 21.4% | 11.7% | 4.85% | 2.15% | -10.1% | 20.2%
COc1ccc(C(=O)CCC(=O)O)c(O)c1 | -3.25% | 1.35% | -12.6% | -11.1% | -4.15% | -11.3%
Cc1ccc(S(=O)(=O)Nc2ccc([N+](=O)[O-])cc2-c2ccccc2)cc1 | -0.25% | -9.2% | 0.2% | -1.15% | 5.15% | 4.2%
COc1cc(C(=O)NNC(=O)c2ccc(Cl)c(Cl)c2)cc(OC)c1OC | 24.4% | 33.9% | 20.5% | 18.4% | 33.3% | 34.9%
CCCC1([N+]2(C)CCCC2)CS(=O)C1CC (configuration not stated) | -3.8% | 8.45% | -3% | -4.8% | 5.8% | -13.3%
CC1CCC(C(C)C)C(NNC(N)=O)C1 (configuration not stated) | 39.5% and 9.65% | 12.7% and 3.8% | 5% and 6.8% | 14.3% and 3.4% | 45% and -0.95% | 15.9% and 9.6%
CCOC(OCC)C(=O)NC(Cc1ccccc1NC(=O)c1ccccc1)c1ccc2c(c1)OCO2 (configuration not stated) | 35.6% | -1.05% | 3.9% | 4.8% | 3.25% | 21.4%
O=c1[nH]nc(Cc2ccccc2)n1CCO | 13.2% | 2.65% | 18.1% | 1.3% | 8.9% | -43.4%
CC(=O)Nc1ccc(S(=O)(=O)NC(C)=O)cc1 | -5.8% | -8.75% | -2.7% | -20.4% | 6.7% | 12.6%
CN1C(=O)C(c2c[nH]c3ccccc23)N(C)C(=O)C1c1c[nH]c2ccccc12 (configuration not stated) | -29.9% | -10.8% | -79.5% | -20.1% | -27.9% | -20%
O=C1c2ccccc2-c2c1c1ccccc1c(=O)n2-c1ccccc1 | -1.7% | -26.1% | 6% | -5.85% | -13.6% | -51.6%
CN(C)c1ccc(/[N+]([O-])=N/N2C(=O)c3ccccc3C2=O)cc1 | -25.1% | -24.4% | -20.9% | -52% | -22.9% | -25.5%
CCC1CSC(NS(=O)(=O)c2ccc(N)cc2)=N1 (configuration not stated) | -18.4% | -3.5% | -0.7% | -39% | 2.15% | 1.3%
COc1ccc(-c2cccc(C(=O)O)c2C(=O)O)cc1OC | 6.1% | 20.8% | 0.4% | -17.2% | -7.4% | -10.1%
CCCCCCCCCCCCCCCOc1ccc(OCCCCCCCCCCCC)cc1 | 37.8% | -6.3% | 16.4% | -33% | 4.25% | 11.8%
Cn1c2c(c(=O)c3cc(O)ccc31)CC(O)C(C)(C)O2 (configuration not stated) | -8.9% | -10.8% | -11.7% | -11% | 8.8% | -2.7%
